This is an account of results in PubChem BioAssay (Tox21).

Test [1] is described as follows: qHTS assay to identify small molecule antagonists of the glucocorticoid receptor (GR) signaling pathway - cell viability counter screen (AID 720693; also: nearly all actives have a fitted effect of over 55% in size). (In qHTS, concentration-response curves come from the screen itself.)
The nature of test [2]: qHTS assay for identifying genotoxic compounds that show differential cytotoxicity against isogenic chicken DT40 cell lines with known DNA damage response pathways - wild type cell line (AID 743012). Also: nearly all actives have a fitted effect of over 60% in size. Also: potency is read from the fitted curve at half-maximal effect. In short, it runs like this:
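Quantitative HTS on parental DT40 cells: 40 h compound treatment at 37 C/5% CO2, with viability then determined by CellTiter-Glo luminescence. Values serve as the DNA repair-proficient reference for differential cytotoxicity.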

The nature of test [3]: qHTS assay for identifying genotoxic compounds that show differential cytotoxicity against isogenic chicken DT40 cell lines with known DNA damage response pathways - Rev3 mutant cell line (AID 743014). Also: nearly all actives have a fitted effect of over 55% in size. Also: potency is read from the fitted curve at half-maximal effect.
Test [4] in a line: qHTS assay for identifying genotoxic compounds that show differential cytotoxicity against isogenic chicken DT40 cell lines with known DNA damage response pathways - Rad54/Ku70 mutant cell line (AID 743015). Also: nearly all actives have a fitted effect of over 60% in size. Also: potency is read from the fitted curve at half-maximal effect.
The target of test [5] is Androgen receptor (Homo sapiens) (UniProt P10275). Briefly: qHTS assay to identify small molecule agonists of the androgen receptor (AR) signaling pathway using the MDA cell line (AID 743040; also: nearly all actives have a fitted effect of over 20% in size). In short, it runs like this: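 Cells plated, 5 h at 37C/0% CO2; compound or DMSO pinned; 16 h at 37C; ONE-Glo added; luminescence measured after 30 min at room temperature. Reporter line: MDA-kb2 with MMTV-luciferase responsive to AR and GR.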

Test [6] shares this target. As to the kind of experiment: qHTS assay to identify small molecule antagonists of the androgen receptor (AR) signaling pathway using the MDA cell line (AID 743042; also: potency is read from the fitted curve at half-maximal effect; nearly all actives have a fitted effect of over 55% in size). In short, it runs like this: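 Antagonist mode: compounds plus R1881 agonist added to MDA-kb2 AR-luc cells, incubated 16 h at 37C. Luciferase reporter luminescence quantified, with multiplexed CellTiter-Fluor readout for cell viability.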

The nature of test [7]: qHTS assay to identify small molecule antagonists of the thyroid receptor (TR) signaling pathway - cell viability counter screen (AID 743064). Also: nearly all actives have a fitted effect of over 50% in size. Also: potency is read from the fitted curve at half-maximal effect. In short, it runs like this:
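Viability of T3-stimulated (1 nM final) GH3.TRE-Luc cells is measured by CellTiter-Fluor fluorescence after 23.5 h compound exposure at 37 °C plus 30 min reagent incubation.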

The nature of test [8]: qHTS assay to identify small molecule antagonists of the thyroid receptor (TR) signaling pathway (AID 743065). Also: nearly all actives have a fitted effect of over 55% in size. Also: potency is read from the fitted curve at half-maximal effect. The method in brief:
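Antagonism measured as loss of luciferase signal in GH3 cells stably carrying a TRE-luciferase reporter, co-treated with compound and T3 (1 nM final) for 23.5 h at 37 C. Viability was read in the same well by CellTiter-Fluor.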

The nature of test [9]: qHTS assay to identify small molecule antagonists of the estrogen receptor alpha (ER-alpha) signaling pathway - cell viability counter screen (AID 743074; calls by dose curve;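 also: HEK293 cells carrying ER-alpha-UAS-bla reporter stimulated with 17beta-estradiol; nearly all actives have a fitted effect of over 45% in size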).
Test [10] can be described thus: qHTS assay to identify small molecule antagonists of the estrogen receptor alpha (ER-alpha) signaling pathway using the BG1 cell line - cell viability counter screen (AID 743081).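 Also: compound given together with 17beta-estradiol as the ER stimulus; nearly all actives have a fitted effect of over 45% in size.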
Test [11] has as its target Aromatase (Homo sapiens) (UniProt P11511). As to the kind of experiment: qHTS assay to identify aromatase inhibitors (AID 743083). Also: nearly all actives have a fitted effect of over 55% in size.
Test [12] is described as follows: qHTS assay to identify small molecule antagonists of the androgen receptor (AR) signaling pathway - cell viability counter screen (AID 743033; also: nearly all actives have a fitted effect of over 45% in size).
A short description of test [13]: qHTS assay to identify small molecule antagonists of the androgen receptor (AR) signaling pathway using the MDA cell line - cell viability counter screen (AID 743041; also: nearly all actives have a fitted effect of over 45% in size). The method in brief: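 Cells were plated at 3,000 per well and left 5 h. Compounds in DMSO were then pinned in, followed by R1881. After 16 h at 37C, CellTiter-Fluor fluorescence gave viability.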

For test [14], the system named is thyroid hormone receptor (rat, GH3 cells). Briefly: qHTS assay to identify small molecule agonists of the thyroid receptor (TR) signaling pathway (AID 743066; calls by dose curve).
The target in test [15] is Estrogen receptor (Homo sapiens) (UniProt P03372). As to the kind of experiment: qHTS assay to identify small molecule antagonists of the estrogen receptor alpha (ER-alpha) signaling pathway (AID 743069; active = well fitted curve in the direction sought with a large enough effect in the signal ratio in the repeat runs, not every such curve was filed as active; inconclusive = weak or mixed curves, or effect the other way; inactive = no such curve, though single readings can be large or run the other way; the % refers to the signal ratio). The method in brief:
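ER-alpha-UAS-bla GripTite HEK293 line; 2% charcoal-stripped FBS overnight; plated, 4 hr 37C/5% CO2; cpd in DMSO + 17beta-estradiol, 18 hr 37C; LiveBLAzer B/G FRET substrate 2 hr RT; fluorescence intensity.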

Test [16] shares this target. Briefly: qHTS assay to identify small molecule agonists of the estrogen receptor alpha (ER-alpha) signaling pathway (AID 743075; calls by dose curve;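 also: HEK293 GripTite cells with ER-alpha and UAS-driven beta-lactamase reporter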; also: potency is read from the fitted curve at half-maximal effect).
For test [17] the target is unchanged. Briefly: qHTS assay to identify small molecule agonists of the estrogen receptor alpha (ER-alpha) signaling pathway using the BG1 cell line (AID 743079). Also: nearly all actives have a fitted effect of over 20% in size. Also: potency is read from the fitted curve at half-maximal effect. The note with it: BG1Luc4E2 cells, ERE-luciferase agonist, 22 h; activation: at 70.3 µM (top of the series).
Test [18] is described as follows: qHTS assay to identify small molecule antagonists of the estrogen receptor alpha (ER-alpha) signaling pathway using the BG1 cell line (AID 743080; calls by dose curve;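 also: BG1 cells stimulated with 17beta-estradiol alongside compound; nearly all actives have a fitted effect of over 25% in size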). In short, it runs like this:
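BG1-Luc-4E2 cells (endogenous full-length ER-alpha, 4xERE luciferase) hormone-starved 5 days in charcoal-stripped FBS, plated 4,000/well for 24 h, then compound plus 17beta-estradiol for 21.5 h at 37 C; ONE-Glo luminescence read.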

The source made the active and inactive calls. Unless noted, calls follow the shape of the dose curve; as a rule, active = well fitted curve in the direction sought with a large enough effect in the repeat runs; inconclusive = weak or mixed curves; inactive = no such curve, though single readings can be large; an effect the other way counts as inactive or inconclusive.

Chain of Estrogen receptor (Homo sapiens) (P03372 whole entry, looked up): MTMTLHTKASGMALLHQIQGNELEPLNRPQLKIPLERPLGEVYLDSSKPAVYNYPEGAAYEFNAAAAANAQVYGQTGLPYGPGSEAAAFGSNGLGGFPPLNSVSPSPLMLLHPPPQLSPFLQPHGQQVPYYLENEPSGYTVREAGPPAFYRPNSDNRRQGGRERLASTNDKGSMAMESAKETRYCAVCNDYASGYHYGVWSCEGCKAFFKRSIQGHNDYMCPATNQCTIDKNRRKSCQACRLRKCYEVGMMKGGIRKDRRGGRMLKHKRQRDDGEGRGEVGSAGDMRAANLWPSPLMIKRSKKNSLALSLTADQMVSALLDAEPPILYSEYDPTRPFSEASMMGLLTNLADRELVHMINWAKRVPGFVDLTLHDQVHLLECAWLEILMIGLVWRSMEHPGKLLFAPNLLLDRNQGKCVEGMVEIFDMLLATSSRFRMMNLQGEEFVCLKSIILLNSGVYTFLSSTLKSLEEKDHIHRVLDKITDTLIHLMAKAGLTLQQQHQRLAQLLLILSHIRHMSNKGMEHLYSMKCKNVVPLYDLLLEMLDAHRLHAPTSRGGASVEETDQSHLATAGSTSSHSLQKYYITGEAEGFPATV
Chain of Aromatase (Homo sapiens) (P11511 whole entry, looked up): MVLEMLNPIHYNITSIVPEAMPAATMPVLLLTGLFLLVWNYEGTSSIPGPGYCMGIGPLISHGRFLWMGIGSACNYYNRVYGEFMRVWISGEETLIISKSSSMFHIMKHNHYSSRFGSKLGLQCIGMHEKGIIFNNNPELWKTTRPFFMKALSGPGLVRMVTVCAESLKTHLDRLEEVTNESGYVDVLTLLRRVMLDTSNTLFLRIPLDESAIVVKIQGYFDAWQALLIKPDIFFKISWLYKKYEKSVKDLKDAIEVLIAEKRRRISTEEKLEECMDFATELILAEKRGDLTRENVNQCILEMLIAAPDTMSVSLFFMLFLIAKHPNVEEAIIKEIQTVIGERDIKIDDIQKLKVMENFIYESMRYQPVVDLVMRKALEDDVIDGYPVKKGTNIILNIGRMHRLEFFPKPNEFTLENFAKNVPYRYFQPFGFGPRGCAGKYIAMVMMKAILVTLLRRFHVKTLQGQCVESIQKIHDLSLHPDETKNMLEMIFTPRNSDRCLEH
Chain of Androgen receptor (Homo sapiens) (P10275 whole entry, looked up): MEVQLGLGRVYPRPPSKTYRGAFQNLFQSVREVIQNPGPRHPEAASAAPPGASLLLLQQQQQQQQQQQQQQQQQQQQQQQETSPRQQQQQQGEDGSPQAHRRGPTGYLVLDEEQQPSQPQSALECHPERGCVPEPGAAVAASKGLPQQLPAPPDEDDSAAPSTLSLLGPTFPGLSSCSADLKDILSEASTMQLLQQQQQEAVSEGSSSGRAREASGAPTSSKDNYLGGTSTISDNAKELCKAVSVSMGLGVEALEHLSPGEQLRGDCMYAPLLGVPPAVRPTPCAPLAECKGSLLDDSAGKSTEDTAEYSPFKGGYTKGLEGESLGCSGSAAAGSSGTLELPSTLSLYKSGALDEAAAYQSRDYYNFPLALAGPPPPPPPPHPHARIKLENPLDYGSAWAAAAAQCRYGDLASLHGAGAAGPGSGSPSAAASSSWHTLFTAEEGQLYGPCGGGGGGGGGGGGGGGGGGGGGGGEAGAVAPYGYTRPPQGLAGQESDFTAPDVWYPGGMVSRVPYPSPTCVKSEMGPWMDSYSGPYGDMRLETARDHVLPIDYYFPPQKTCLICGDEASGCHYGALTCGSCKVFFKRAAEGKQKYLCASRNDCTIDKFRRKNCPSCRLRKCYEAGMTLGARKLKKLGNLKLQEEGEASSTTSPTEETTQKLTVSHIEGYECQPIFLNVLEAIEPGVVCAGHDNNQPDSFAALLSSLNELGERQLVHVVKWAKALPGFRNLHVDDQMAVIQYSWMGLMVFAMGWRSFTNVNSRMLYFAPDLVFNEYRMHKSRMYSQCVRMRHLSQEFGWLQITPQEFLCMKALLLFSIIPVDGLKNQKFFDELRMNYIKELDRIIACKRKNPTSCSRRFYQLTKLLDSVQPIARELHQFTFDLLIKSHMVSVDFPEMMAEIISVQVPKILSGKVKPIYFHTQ

Turning to `CCCCC1C(=O)N(c2ccccc2)N(c2ccc(O)cc2)C1=O` (centres undefined), the Potency result in test [1], in test [5], in [9], in test [10] and in test [11] was “inactive” throughout. Moreover, the Potency was 3.2 µM (active) in [2]; 5.69 µM (active) in [3]; 5.07 µM (active) in test [4]; 12.7 µM (active) in test [6]; 3.59 µM (active) in [7]; 3.2 µM (active) in [8].
Regarding `Nc1ccc(S(=O)(=O)O)c(N)c1`, the Potency result in test [1], in test [2], in [3], in test [4], in [12] and in test [13] was “inactive” throughout. The Potency entry in test [15], in test [9], in test [16], in [17], in test [18] and in test [10] was “inactive” throughout. The Potency entry in [11] is “inactive”. Further, in test [14], the call was inactive.
For `CCN(Cc1cccc(S(=O)(=O)O)c1)c1ccc(C(=C2C=CC(=[N+](CC)Cc3cccc(S(=O)(=O)[O-])c3)C=C2)c2ccccc2)cc1`, the Potency result in [1], in test [2], in test [3], in test [4], in test [12] and in test [7] was “inactive” each time. Besides, the Potency result in test [15], in test [9], in test [16], in test [17], in test [18] and in [10] was “inactive” throughout. Further, the Potency result in [11] is “inactive”. For the same compound, the compound was called inactive in test [14].
`CO[Si](C)(OC)OC`: the Potency result in test [1], in [2], in test [3], in [4], in [12] and in [15] was “inactive” each time. Besides, the Potency entry in [9], in test [16], in test [17], in test [18], in test [10] and in test [11] was “inactive” in each case. Besides, the call in test [14] was inactive.
`CN1CCN(c2c(F)cc3c(=O)c(C(=O)O)cn4c3c2OCN4C)CC1`: the Potency entry in test [1], in test [2], in test [3], in test [4], in [13] and in [8] was “inactive” each time. Further, the Potency result in [15], in test [9], in [16], in test [18], in test [10] and in [11] was “inactive” in each case. For the same compound, the compound was classed as inactive in test [14]. Moreover, in test [17], the Potency is 23.7 µM (active).
Turning to `CCn1cc(C(=O)O)c(=O)c2cc(F)c(N3CCNCC3)nc21`, the Potency result in [1], in test [2], in test [3], in test [4], in test [12] and in test [13] was “inactive” throughout. Further, the Potency result in test [15], in test [9], in test [16], in [17], in test [18] and in test [10] was “inactive” each time. In addition, the Potency result in test [11] is “inactive”. Further, in test [14], the compound was classed as inactive.
Regarding `CN1CCCN=C1/C=C/c1cccs1`, the Potency result in test [1], in [2], in test [3], in test [4], in [12] and in test [13] was “inactive” each time. Besides, the Potency entry in test [15], in test [18], in test [10] and in [11] was “inactive” throughout. For the same compound, the Potency is 23.9 µM [inconclusive] (active) in [16] and 7.5 µM (active) in [17].
With `CC(=O)CC(c1ccc([N+](=O)[O-])cc1)c1c(O)c2ccccc2oc1=O` (centres undefined), the Potency entry in test [1], in test [2], in test [3], in test [4], in test [12] and in test [15] was “inactive” each time. Further, the Potency entry in [9], in test [16], in [17], in [18], in test [10] and in [11] was “inactive” in each case.
For the compound `O=C(/C=C/c1ccccc1)OCCCc1ccccc1`, the Potency entry in [1], in test [2], in test [3], in [4], in test [12] and in [15] was “inactive” throughout. In addition, the Potency entry in [16], in test [10] and in test [11] was “inactive” in each case. Also, the Potency in test [17] was 27.3 µM (active).
